Measurements reported in PubChem BioAssay (NCATS).
Results filed as inconclusive are left out. A call without a number means that no potency is given here. Values without a mark were called inactive. Activity calls are given as the source filed them. The call rests on the fitted dose curve; in most records, active means well fitted curve in the direction sought with a large enough effect; inconclusive means small, poorly fitted or top-dose-only effect, or another doubt; inactive means no such curve, though single readings can be large; an effect the other way counts as inactive or inconclusive.

How the values were obtained:
[1] = target: Aldehyde dehydrogenase, mitochondrial (Homo sapiens) (UniProt P05091); test: qHTS for Inhibitors of the Aldehyde Dehydrogenase Family (ALDH2) Primary screen (AID 2061308); further: nearly all actives have a fitted effect of over 55% in size; further: potency means the concentration at half of the fitted maximal effect
[2] = target: Retinaldehyde dehydrogenase 3 (Homo sapiens) (UniProt P47895); test: qHTS for Inhibitors of the Aldehyde Dehydrogenase Family (ALDH1A3) Validation screen (AID 2061312); further: nearly all actives have a fitted effect of over 45% in size
[3] = target: Retinaldehyde dehydrogenase 3 (Homo sapiens) (UniProt P47895); test: qHTS for Inhibitors of the Aldehyde Dehydrogenase Family (ALDH1A3) Primary screen (AID 2061315)
[4] = BET inhibitor-based combinations targeting novel dependencies in MECOM-rearranged (r) AML: SET-2 cell line (AID 2202231); conditions: SET-2 AML cells viability, CellTiter-Glo luminescence, 48 h; viability: stronger effect = lower value, concentration not given here; further: nearly all actives have a fitted effect of over 35% in size; further: potency means the concentration at half of the fitted maximal effect
In short: (§1)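 Each compound was tested at eleven concentrations on cells seeded at 500/well. After two days' incubation, ATP-based luminescence reported viability; responses relative to DMSO and blank wells yielded AUC and cell-line-centred Z-AUC.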

[5] = BET inhibitor-based combinations targeting novel dependencies in MECOM-rearranged (r) AML: OCI-AML3 cell line (AID 2202232); conditions: Potency: OCI-AML3 viability; further: nearly all actives have a fitted effect of over 35% in size; further: potency means the concentration at half of the fitted maximal effect
In short: as §1

[6] = BET inhibitor-based combinations targeting novel dependencies in MECOM-rearranged (r) AML: MV-4-11 cell line (AID 2202233); further: nearly all actives have a fitted effect of over 45% in size; further: potency means the concentration at half of the fitted maximal effect
In short: (§2)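 First, 500 cells per well were seeded; next, drugs were pinned as 11-point doses; then plates sat 48 hr in the incubator; finally CellTiter-Glo was added and luminescence read, with AUC and Z-AUC computed.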

[7] = BET inhibitor-based combinations targeting novel dependencies in MECOM-rearranged (r) AML: HNT-34 cell line (AID 2202234); further: nearly all actives have a fitted effect of over 35% in size; further: potency means the concentration at half of the fitted maximal effect
In short: as §2

[8] = BET inhibitor-based combinations targeting novel dependencies in MECOM-rearranged (r) AML: UCSD-AML1 cell line (AID 2202235); further: potency means the concentration at half of the fitted maximal effect; nearly all actives have a fitted effect of over 40% in size
In short: as §2

[9] = BET inhibitor-based combinations targeting novel dependencies in MECOM-rearranged (r) AML: AML-191 cell line (AID 2202236; further: nearly all actives have a fitted effect of over 35% in size)
In short: as §1

[10] = BET inhibitor-based combinations targeting novel dependencies in MECOM-rearranged (r) AML: AML-194 cell line (AID 2202237; further: nearly all actives have a fitted effect of over 40% in size)
In short: as §1

[11] = target: Retinal dehydrogenase 2 (Homo sapiens) (UniProt O94788); test: qHTS for Inhibitors of the Aldehyde Dehydrogenase Family (ALDH1A2) Confirmation screens (AID 2061314); further: nearly all actives have a fitted effect of over 65% in size; further: potency means the concentration at half of the fitted maximal effect
[12] = target: Aldehyde dehydrogenase 1A1 (Homo sapiens) (UniProt P00352); test: qHTS for Inhibitors of the Aldehyde Dehydrogenase Family (ALDH1A1) Confirmatory screens (AID 2061316); further: potency means the concentration at half of the fitted maximal effect; nearly all actives have a fitted effect of over 65% in size

Q: Which Potency [1] does the source give for `CCOC(=O)Nc1nc2ccccc2[nH]1` here?
A: The Potency was “inactive”.

Q: What about the Potency [2] of the same compound?
A: Its Potency is “inactive”.

Q: What about the Potency [3] of the same compound?
A: The Potency was “inactive”.

Q: Which Potency [1] does the source give for `CC(C)Oc1ccc(C(=O)NC(CNC(=O)CN(C)C)Cc2ccc(-c3cn4cccc(C(C)O)c4n3)cc2)cc1Cl` (stereo unspecified) here?
A: Its Potency is “inactive”.

Q: And the Potency [2]?
A: Its Potency is “inactive”.

Q: And the Potency [3]?
A: The Potency was “inactive”.

Q: What does the source list for `N#Cc1ccc(COC[C@H]2O[C@@H](n3c(NCc4ccc(Cl)c(Cl)c4)nc4c(N)ncnc43)[C@H](O)[C@@H]2O)cc1`?
A: Potency [1]: inactive; Potency [2]: inactive; Potency [3]: inactive; Potency [4]: 7.42 µM (active); Potency [5]: 2.63 µM (active); Potency [6]: 14.8 µM (active); Potency [7]: 2.95 µM (active); Potency [8]: 2.63 µM (active)

Q: With `CC[C@H](C)[C@H]1O[C@]2(CC[C@@H]1C)C[C@@H]1C[C@@H](C/C=C(\C)[C@@H](O[C@H]3C[C@H](OC)[C@@H](O[C@H]4C[C@H](OC)[C@@H](O)[C@H](C)O4)[C@H](C)O3)[C@@H](C)/C=C/C=C3\CO[C@@H]4[C@H](O)C(C)=C[C@@H](C(=O)O1)[C@]34O)O2` as the compound, how does the Potency [1] read?
A: The Potency was “inactive”.

Q: What about the Potency [2] of the same compound?
A: The Potency was “inactive”.

Q: And the Potency [3]?
A: The Potency was “inactive”.

Q: With `COc1ccc(C2=N[C@@H](c3ccc(Cl)cc3)[C@@H](c3ccc(Cl)cc3)N2C(=O)N2CCNC(=O)C2)c(OC(C)C)c1` as the compound, how does the Potency [1] read?
A: Its Potency is “inactive”.

Q: What about the Potency [2] of the same compound?
A: Its Potency is “inactive”.

Q: What about the Potency [3] of the same compound?
A: The Potency was “inactive”.

Q: For `CC(=O)c1c(OCCN2CCCCC2)c(OCCC(C)c2ccc(F)cc2)c2oc(C)nc2c1C` (stereo unspecified), which Potency [1] is on record?
A: Its Potency is “inactive”.

Q: What about the Potency [2] of the same compound?
A: The Potency was “inactive”.

Q: And the Potency [3]?
A: Its Potency is “inactive”.

Q: With `COc1cc(/C=C/C(=O)N2CCN(CC(=O)N3CCCC3)CC2)cc(OC)c1OC` as the compound, how does the Potency [1] read?
A: Its Potency is “inactive”.

Q: And the Potency [2]?
A: Its Potency is “inactive”.

Q: What about the Potency [3] of the same compound?
A: Its Potency is “inactive”.

Q: For `CCCc1[nH]nc2c1C(c1cc(Cl)cc(Cl)c1O)C(C#N)=C(N)O2` (stereo unspecified), which Potency [1] is on record?
A: The Potency was “inactive”.

Q: And the Potency [2]?
A: Its Potency is “inactive”.

Q: What about the Potency [3] of the same compound?
A: Its Potency is “inactive”.

Q: What does the source list for `CN(C)c1nc(NC2CCC(NC(=O)c3ccc(F)c(F)c3)CC2)nc2ccccc12` (stereo unspecified)?
A: Potency [1]: inactive; Potency [2]: inactive; Potency [3]: inactive

Q: Which Potency [1] does the source give for `CC(=O)OC1C(=O)C2(C)C(O)CC3OCC3(OC(C)=O)C2C(OC(=O)c2ccccc2)C2(O)CC(OC(=O)C(O)C(NC(=O)c3ccccc3)c3ccccc3)C(C)=C1C2(C)C` (stereo unspecified) here?
A: The Potency was “inactive”.

Q: What about the Potency [2] of the same compound?
A: The Potency was “inactive”.

Q: What about the Potency [3] of the same compound?
A: Its Potency is “inactive”.

Q: With `COc1cc(C(=O)O)ccc1NC(=O)C1NC(CC(C)(C)C)C(C#N)(c2ccc(Cl)cc2F)C1c1cccc(Cl)c1F` (stereo unspecified) as the compound, how does the Potency [1] read?
A: Its Potency is “inactive”.

Q: And the Potency [2]?
A: The Potency was “inactive”.

Q: And the Potency [3]?
A: The Potency was “inactive”.

Q: With `CCC(=O)NS(=O)(=O)c1ccc(-c2c(-c3ccccc3)noc2C)cc1` as the compound, how does the Potency [1] read?
A: Its Potency is “inactive”.

Q: And the Potency [2]?
A: Its Potency is “inactive”.

Q: What about the Potency [3] of the same compound?
A: Its Potency is “inactive”.

Q: What about the viability [4] of the same compound?
A: The viability was 114%.

Q: What about the Potency [5] of the same compound?
A: The Potency was “inactive”.

Q: What about the Potency [6] of the same compound?
A: The Potency was “inactive”.

Q: What about the Potency [7] of the same compound?
A: Its Potency is “inactive”.

Q: What about the Potency [9] of the same compound?
A: The Potency was “inactive”.

Q: What about the Potency [10] of the same compound?
A: Its Potency is “inactive”.

Q: With `CC(=O)NC(c1ccco1)c1cc(Cl)c2ccc(Cl)nc2c1O` (stereo unspecified) as the compound, how does the Potency [1] read?
A: Its Potency is “inactive”.

Q: What about the Potency [11] of the same compound?
A: The Potency was 6.34 µM (active).

Q: Which Potency [1] does the source give for `CC(O)c1ccc(-c2ccc3ncnc(N4CCOCC4)c3c2)o1` (stereo unspecified) here?
A: The Potency was 8.91 µM (active).

Q: And the Potency [11]?
A: The Potency was 14.2 µM (active).

Q: And the Potency [3]?
A: Its Potency is “inactive”.

Q: What about the Potency [12] of the same compound?
A: Its Potency is 11.3 µM (active).

Q: For `CS(=O)(=O)N1CCN(c2nc(-c3ccc(Br)cc3)cs2)CC1`, which Potency [1] is on record?
A: Its Potency is “inactive”.

Q: What about the Potency [11] of the same compound?
A: The Potency was “inactive”.

Q: What about the Potency [3] of the same compound?
A: Its Potency is “inactive”.

Q: Which Potency [1] does the source give for `C=C(c1ccc(C(=O)O)cc1)c1cc2c(cc1C)C(C)(C)CCC2(C)C` here?
A: Its Potency is “inactive”.

Q: And the Potency [2]?
A: Its Potency is “inactive”.

Q: What about the Potency [3] of the same compound?
A: Its Potency is “inactive”.

Q: What about the viability [4] of the same compound?
A: The viability was 115%.

Q: And the Potency [10]?
A: The Potency was “inactive”.
